Screens: PubChem, National Center for Advancing Translational Sciences (NCATS)
D3 antag = qHTS of D3 Dopamine Receptor Antagonist: qHTS. AID 652054, 2013. 2.5% of 360,000 active. max response, negative = inhibition, %. D3R cells, DiscoveRx beta-arrestin luminescence, antagonist mode; stronger effect = lower value. D(3) dopamine receptor (Homo sapiens), P35462; in the data active means max response below about -50%; inconclusive means no clear call, values can overlap the other calls
Target sequence (P35462 whole entry, looked up): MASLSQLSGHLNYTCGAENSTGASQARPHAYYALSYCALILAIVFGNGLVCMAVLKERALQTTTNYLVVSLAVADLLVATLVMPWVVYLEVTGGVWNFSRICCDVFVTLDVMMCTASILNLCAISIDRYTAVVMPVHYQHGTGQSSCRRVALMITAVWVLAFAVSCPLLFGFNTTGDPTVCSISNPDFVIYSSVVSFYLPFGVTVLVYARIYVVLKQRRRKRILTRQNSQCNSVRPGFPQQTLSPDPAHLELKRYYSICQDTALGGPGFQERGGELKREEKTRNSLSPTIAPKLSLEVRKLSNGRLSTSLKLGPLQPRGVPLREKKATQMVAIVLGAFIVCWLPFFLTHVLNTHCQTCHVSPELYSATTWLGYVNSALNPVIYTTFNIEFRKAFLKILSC
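Cells expressing the human receptor were seeded at 1500 cells/well, incubated overnight at 37 degrees C in 5% CO2, then exposed to library compounds with dopamine controls for 90 minutes at 37 degrees C before luminescent detection.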
TDP1 cell noCPT = qHTS for Inhibitors of human tyrosyl-DNA phosphodiesterase 1 (TDP1): qHTS in cells in absence of CPT. DT40 Tdp1-/- hTDP1 cells, no CPT, ATP luminescence, 48 h. Potency, µM (titrated, usually from 46.2 µM), most hits filed as inhibitors. 15% of 420,000 active. AID 686978, 2013; further: nearly all actives have a fitted effect of over 55% in size
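Growth of hTDP1-complemented DT40 Tdp1-knockout cells is measured by ATP luminescence after at least 48 hr compound exposure at 37 °C, with DMSO substituting for the 20 nM CPT used in the parallel screen.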
TDP1 cell CPT = qHTS for Inhibitors of human tyrosyl-DNA phosphodiesterase 1 (TDP1): qHTS in cells in presence of CPT | chicken DT40 Tdp1-/-;hTDP1 cells + 20 nM CPT, ATP luminescence, 48 h | Potency, µM (titrated, usually from 46.2 µM), hits mostly inhibitors | 12% of 420,000 active | AID 686979, 2013; further: nearly all actives have a fitted effect of over 55% in size
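Cell growth measured by CellTiter-Glo luminescence after a minimum 48 h, 37 C compound exposure with 20 nM CPT in Tdp1-knockout DT40 cells stably expressing hTDP1, seeded 400/well; qHTS titration format.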
IL1B secr inh = qHTS for Inhibitors of Inflammasome Signaling: IL-1-beta AlphaLISA Primary Screen; 4.7% of 360,000 active; THP-1 LPS/ATP IL-1B secretion, AlphaLISA, 16 h; stronger effect = lower value; activity change, % at 57.5 µM; in the data active means activity change below about -50%; inconclusive means mostly about -30% to -49%
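THP-1 cells pretreated 1 hr with compounds (up to 57.5 uM final), then stimulated with LPS (250 ng/mL final) plus ATP (1.25 mM final); secreted IL-1B measured by AlphaLISA after 16 hr, decreased signal indicating inhibition.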
D3 ag = qHTS of D3 Dopamine Receptor Agonist: qHTS; D(3) dopamine receptor (Homo sapiens), P35462; D3R DiscoveRx beta-arrestin cells, luminescence, 90 min; max activation, %; 0.58% of 410,000 active; AID 652048, 2013; in the data active means max activation above about 30%
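Agonist mode: compounds and dopamine controls were applied to plated cells for 90 min at 37 degrees C after an overnight attachment at 1500 cells/well. Luminescent read-out followed 30 - 60 minutes at room temperature with DiscoveRx detection reagent.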
ClpP mod = qHTS Assay for Activators of ClpP. purified B. subtilis ClpP, FRET peptide cleavage, 20 min. Potency, µM (titrated, usually from 57.5 µM). 1.9% of 340,000 active. AID 651965, 2013; active means well fitted falling curve with a large enough effect; inconclusive means small, poorly fitted or top-dose-only effect; inactive means no such curve, though single readings can be large or run the other way; further: the source files actives as falling curves though it sought activators and does not explain the sign; nearly all actives have a fitted effect of over 65% in size
Target sequence (P80244 whole entry, looked up): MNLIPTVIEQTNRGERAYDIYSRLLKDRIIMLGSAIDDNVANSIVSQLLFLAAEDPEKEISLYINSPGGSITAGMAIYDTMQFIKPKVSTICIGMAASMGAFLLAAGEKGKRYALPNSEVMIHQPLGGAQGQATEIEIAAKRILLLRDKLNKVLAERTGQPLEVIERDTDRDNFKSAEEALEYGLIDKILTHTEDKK
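ClpP 10 microg/mL final, pH 8 Tris/KCl buffer with BSA, glycerol, Tween-20; compound pinned in; FRET-FV substrate; RT 20 min; Ex320/Em430; ΔFRET vs ADEP 5.8 microM, DMSO, no enzyme.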
Numbers stand for hits; n = inactive; u = inconclusive; x = no result given; ! = a repeat was not active. Compounds with a hit are over-represented: about 21% of the library has one in this group of screens. Unless noted, the call rests on the fitted dose curve; in most records, active means well fitted inhibition curve with a large enough effect; inconclusive means small, poorly fitted or top-dose-only effect; inactive means flat fitted curve, though single readings scatter.

SMILES	D3 antag	TDP1 cell noCPT	TDP1 cell CPT	IL1B secr inh	D3 ag	ClpP mod
C#C[C@]1(O)CCC2C3C(=O)C=C4C=CCC[C@]4(C)C3CC[C@@]21C (stereo partly specified)	n	u	n	n	n	x
C=CC[C@H](CC(=O)N(CCO)Cc1ccccc1)C(=O)NC[C@H](OC(=O)[C@@H](CC=C)CC(=O)OC(C)(C)C)c1ccccc1	n	23µM	21µM	-71	n	n
OCC1OC(n2cnc3c(Cl)ncnc32)C(O)C1O (stereo unspecified)	x	4.6µM	9.2µM	x	x	x
CC(C)NP(=O)(NC(C)C)OP(=O)(NC(C)C)NC(C)C	n	n	n	n	n	n
N#Cc1ccc(NC(=O)CN2C(=O)NC3(CCCC3)C2=O)cc1Cl	n	u	n	n	n	x
Nc1ccc(C2(c3ccc(N)cc3)CCCCC2)cc1	n	n	n	n	n	u
O=c1[nH]c2ccccc2c(=O)n1-c1ccc(Cl)cc1Cl	n	18µM	16µM	n	n	n
c1ccc2c(CNC3CCCCC3)c[nH]c2c1	n	6.31µM	2.51µM	u	n	n
O=C1NC(=O)N(Cc2ccc(F)cc2)C(=O)/C1=C\c1ccc([N+](=O)[O-])s1	-55	8.2µM	13µM	n	n	x
CN(C)CCNC(=O)c1cccn(Cc2cc(C(F)(F)F)cc(C(F)(F)F)c2)c1=O	n	n	n	u	n	x
COc1ccc(-n2c(-c3ccc(C)cc3)nc3ccccc3c2=O)cc1	n	14.6µM	14.6µM	n	n	n
O[C@@H]1CCCN2C[C@@H](O)[C@@H](O)C12 (stereo partly specified)	x	n	n	x	x	x
Cc1ccc(S(=O)(=O)NCC(=O)OCC(=O)N2N=C(c3ccc(Cl)cc3)CC2c2ccco2)cc1C (stereo unspecified)	n	23.1µM	u	n	n	u
CN1C(C(=O)NCc2cccc(C(F)(F)F)c2)CC2Cn3c(nc4cc5ccccc5cc43)C21 (stereo unspecified)	n	18µM	u	n	n	n
C[C@@H](N)C(=O)c1ccccc1	x	n	n	x	n	x
CCCC/C(=N/O)c1c(C)[nH]c2ccccc12	n	n	n	n	n	28µM
COc1cccc(C(C(=O)NCc2ccco2)N(Cc2ccco2)C(=O)Cn2nnc3ccccc32)c1 (stereo unspecified)	n	u	u	n	n	n
COc1cc(/C=C(/C)[N+](=O)[O-])ccc1OCc1ccccc1Cl	u	2.9µM	3.3µM	-99	n	x
CC[C@@]1(C(=O)OC)N[C@H](CN(C)C(=O)Nc2ccc(C(F)(F)F)cc2)[C@@H]2C(=O)N(Cc3ccccc3)C(=O)[C@@H]21	u	u	u	n	n	n
COc1ccccc1NC(=O)c1cn(CCC#N)nc1-c1cccc(Cl)c1	n	u	u	n	n	n
COc1ccccc1CN1CCN(C(=O)COc2ccccc2)CC1	-81	n	n	n	n	n
CCn1c(O)c(C=NCCN2CCOCC2)c(=O)[nH]c1=S	n	n	n	n	n	x
Cc1o[nH]c(=O)c1C[C@H](N)C(=O)O	x	n	n	x	x	x
CCOP(=S)(OCC)Oc1ccc2c(C)c(Cl)c(=O)oc2c1	n	6.5µM	u	n	n	n
CC(=O)N1CCC2(CC1)CC(=O)c1cc(OCC(=O)N3CCN(C)CC3)ccc1O2	n	n	n	n	n	20µM
SMILES	D3 antag	TDP1 cell noCPT	TDP1 cell CPT	IL1B secr inh	D3 ag	ClpP mod
COc1ccc(NC(=O)C2Cc3c(-c4cccc(C(C)=O)c4)ccnc3O2)cc1OC (stereo unspecified)	n	4.1µM	3.3µM	n	n	n
CC(Cc1ccccc1)[n+]1cc(/N=C(\[O-])Nc2ccccc2)on1 (stereo unspecified)	-54	n	n	n	n	n
N#Cc1ccc(CN2CCCC3(CCN(C(=O)Oc4ccccc4)CC3)C2)cc1	x	n	n	x	x	x
C[C@]12CC[C@@H](O)CC1=CCC1C2CC[C@@]2(C)C1CC[C@@H]2O (stereo partly specified)	n	n	n	n	n	n
Cc1cc(Cl)ccc1OCC(=O)O	-110	n	n	n	n	n
CCC(=O)O[C@H]1CC[C@H]2[C@@H]3CCc4cc(O)ccc4[C@H]3CC[C@]12C	x	u	u	x	n	x
CC(C)C1C(=O)N2CCCC2[C@]2(O)O[C@@](NC(=O)[C@@H]3C=C4c5cccc6[nH]cc(c56)C[C@H]4N(C)C3)(C(C)C)C(=O)N12 (stereo partly specified)	x	u	9.4µM	x	x	x
O=C(Nc1ccc(Cl)cc1)Nc1ccc(Cl)c(C(F)(F)F)c1	x	3.3µM	4.7µM	x	n	x
O=[N+]([O-])[N-][n+]1cnn(Cc2ccccc2)c1	n	n	n	n	n	n
CCN1CCN(CC(=O)c2c(C)n(Cc3ccccc3)c3ccc(OC)cc23)CC1	n	u	u	u	n	n
COc1ccc(S(=O)(=O)N2Cc3cnnn3-c3ccccc3C2C#N)cc1 (stereo unspecified)	n	n	n	n	n	n
COc1ccc(N2C(=O)/C(=C/c3ccc(N(C)C)o3)C(=O)NC2=S)cc1	u	n	n	n	n	n
COc1cc(C#Cc2c(-c3cncn3C)n(C)c3ccc(-c4cnc(N5CCOCC5)nc4)cc23)cc(OC)c1	n	12µM	16µM	u	n	n
COc1ccc(CN2CCCC(C(=O)c3sccc3C)C2)cc1O (stereo unspecified)	-74	n	u	n	n	n
O=C(Nc1cccc(F)c1)N1CC2(CCNCC2)C1	x	8.2µM	8.2µM	x	x	x
CCC1CN1P1(=O)OCC(C)([N+](=O)[O-])CO1 (stereo unspecified)	n	u	u	n	n	n
CN1CC[C@@]2(CCCN(C(=O)c3ccncc3)C2)C1	x	n	n	x	x	x
CC1CCN(C(=O)Cn2c3ccccc3c3nc4n(c(=O)c32)CCCS4)CC1	n	u	23µM	n	n	n
COC(=O)C1=Nc2ccccc2/C1=C\c1c(O)n(-c2ccc(Br)cc2)c(=O)[nH]c1=O	n	u	u	u	n	n
